This note sets out measurements from PubChem BioAssay.

Test [1] concerns Wnt5a (protein binding on small-molecule microarray). In words: Wnt5a binders on small-molecule microarray, primary screen, biophysical, 635/667 nm fluorescence (AID 1142).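 Also: fluorescence read at 667 nm with signal to noise per printed feature.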 As to conditions: 635 nm fluorescence, higher = more signal.
Test [2] in a line: cell viability in Huh7 cells, primary screen, cytotoxicity control for HCV replication inhibitor project, CellTiter-Glo luminescence, basal, 48 h (AID 1143).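 Also: Huh7 hepatoma cells carrying a hepatitis C replication reporter with no stimulus; test concentration not given here.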 The note with it: Huh7 HCV replicon, higher = more signal, called active from +8 up or from −8 down. A general note: In ATP-based viability assays light output follows the ATP content of the culture.
Test [3] is described as follows: P. aeruginosa biofilm formation inhibitors, primary screen, PAO1 strain, BacTiter-Glo luminescence, LB-PBS (AID 1144). The note with it: 12 h, higher = more signal.
Test [4] in a line: CREB reporter modulators without forskolin, primary screen, cell-based, PC12, CRE-LacZ reporter, unstimulated (AID 1145). As to conditions: no forskolin, luminescence, 4.5 h, higher = more signal, called active from +8 up or from −8 down.
The nature of test [5]: CREB reporter modulators under forskolin, primary screen, cell-based, PC12, CRE-LacZ reporter, forskolin-stimulated (AID 1146).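 Also: PC12 cells with 6xCRE LacZ reporter stimulated by forskolin 10 µM; beta-galactosidase reporter signal reflecting CREB driven transcription.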 The note with it: luminescence, 4.5 h, higher = more signal, called active from +8 up or from −8 down.
Test [6] addresses Streptavidin (Streptomyces avidinii) (UniProt P22629). Put plainly: streptavidin binders on small-molecule microarray, primary screen, artefact control for SMM compound annotation, biophysical, 635/667 nm fluorescence (AID 1147).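 Also: signal reflects streptavidin binding to arrayed compounds as a control protein.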 The note with it: streptavidin binding, higher = more signal.
The nature of test [7]: small-molecule binders of probe aInhba, primary screen, biochemical, small-molecule microarray, 635/667 nm fluorescence (AID 1148).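 Also: score merges 667nm spot fluorescence with signal-to-noise for antibody binding to printed compounds.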 As to conditions: higher = more signal.
Test [8] deals with Torsin-1A (Homo sapiens) (UniProt O14656). Put plainly: torsin A binders from cell lysate, primary screen, small-molecule microarray, wild-type, 635/667 nm (AID 1149). As to conditions: COS7 hTOR1A-WT lysate, 635 nm fluorescence, higher = more signal.
For test [9] the target is unchanged. Put plainly: small-molecule binders of mutant TOR1A in lysate, primary screen, cell lysate, small-molecule microarray, COS7 lysate, 635/667 nm fluorescence (AID 1150).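 Also: score pools 667 nm emission and signal to noise measuring lysate protein binding.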 As to conditions: COS7 hTOR1A mutant lysate, 635 nm fluorescence, higher = more signal.
The subject of test [10] is Sonic hedgehog protein (Shh). Put plainly: small-molecule binders of Shh protein, primary screen, biochemical, small-molecule microarray, 635/667 nm fluorescence (AID 1151).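 Also: Shh protein binding to compounds spotted on small-molecule microarray slides; score combines spot fluorescence intensity with signal-to-noise across triplicate slides.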 The note with it: small-molecule microarray binding, 635 nm fluorescence; higher = more signal.
Test [11] is described as follows: E. coli DRC41 culture turbidity changes, primary screen, E. coli filamentation inducer project, strain DRC41, OD650, 48 h (AID 1152).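 Also: E. coli MC1000 strain DRC41 lacking acrAB efflux pump and sulA.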 As to conditions: E. coli DRC41 (acrAB sulA), higher = more signal, called active from +8 up or from −8 down.
A short description of test [12]: small-molecule binders of probe aLefty1, primary screen, biochemical, small-molecule microarray, 635/667 nm fluorescence (AID 1153).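 Also: score merges spot fluorescence with signal-to-noise ratio from the scanned slide images.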 As to conditions: higher = more signal.
A short description of test [13]: PSAC antagonists in infected red cells, primary screen, cell-based, P. falciparum Indochina, OD700, 1 h (AID 1154). As to conditions: P. falciparum Indochina infected RBC osmotic lysis, higher = more signal, called active from +8 up or from −8 down.
Test [14] in a line: PSAC antagonists in infected red cells, primary screen, cell-based, P. falciparum Indochina, OD700, 2 h (AID 1155).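 Also: lysis reports solute entry through the parasite surface anion channel PSAC; channel blockers reduce lysis of infected cells.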 The note with it: P. falciparum Indochina infected erythrocytes, osmotic lysis OD700; higher = more signal, called active from +8 up or from −8 down.
The nature of test [15]: osmotic lysis modulators in infected erythrocytes, primary screen, PSAC antagonist project, cell-based, P. falciparum Indochina, OD700, 3 h (AID 1156). The note with it: higher = more signal, called active from +8 up or from −8 down.
Test [16] can be described thus: PSAC antagonists in infected red cells, primary screen, cell-based, P. falciparum Indochina, OD700, 18 h (AID 1157). As to conditions: P. falciparum Indochina infected erythrocytes, osmotic lysis OD700, 18 h; higher = more signal, called active from +8 up or from −8 down.
Test [17] in a line: modulators of S6 phosphorylation in cells, primary screen, cell-based, A549, cytoblot, luminescence, serum-stimulated (AID 1158).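 Also: serum-stimulated A549 lung adenocarcinoma cells; signal is phosphorylated S6 detected by cytoblot immunostaining with HRP secondary.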 The note with it: A549 phospho-S6 cytoblot, 5 h, higher = more signal.
The target of test [18] is NADPH oxidase 2 (Homo sapiens) (UniProt P04839). In words: NOX2-dependent H2O2 signal modulators, primary screen, NOX inhibitor project, cell-based, HEK293-NOX2, PMA-stimulated, Amplex Red fluorescence (AID 1159). Also: test concentration not given here. The note with it: 45 min, higher = more signal, called active from +8 up or from −8 down.
The target of test [19] is NADPH oxidase 4 (Homo sapiens) (UniProt Q9NPH5). In words: NOX4-dependent H2O2 signal modulators, primary screen, NOX inhibitor project, cell-based, HEK293-NOX4, tetracycline-induced, Amplex Red fluorescence (AID 1160). As to conditions: 45 min, higher = more signal, called active from +8 up or from −8 down.
The target in test [20] is NADPH oxidase 5 (Homo sapiens) (UniProt Q96PH1). Put plainly: NOX5-dependent H2O2 signal modulators, primary screen, NOX inhibitor project, cell-based, HEK293-NOX5, Amplex Red fluorescence (AID 1161). The note with it: HEK293-NOX5, ionomycin, 45 min, higher = more signal.

Molecules are shown by their SMILES. The source made the active and inactive calls. Unless noted, no rule for the calls is given here.

Chain of Torsin-1A (Homo sapiens) (O14656 whole entry, looked up): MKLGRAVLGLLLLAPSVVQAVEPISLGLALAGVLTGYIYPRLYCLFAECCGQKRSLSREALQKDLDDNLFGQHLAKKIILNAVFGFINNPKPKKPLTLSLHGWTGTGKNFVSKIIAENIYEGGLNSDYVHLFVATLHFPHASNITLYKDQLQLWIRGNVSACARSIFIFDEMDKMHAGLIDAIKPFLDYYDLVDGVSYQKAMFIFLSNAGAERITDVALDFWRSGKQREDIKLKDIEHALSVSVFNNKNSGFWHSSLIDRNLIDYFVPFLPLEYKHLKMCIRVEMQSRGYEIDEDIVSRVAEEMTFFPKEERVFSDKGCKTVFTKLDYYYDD
Chain of NADPH oxidase 2 (Homo sapiens) (P04839 whole entry, looked up): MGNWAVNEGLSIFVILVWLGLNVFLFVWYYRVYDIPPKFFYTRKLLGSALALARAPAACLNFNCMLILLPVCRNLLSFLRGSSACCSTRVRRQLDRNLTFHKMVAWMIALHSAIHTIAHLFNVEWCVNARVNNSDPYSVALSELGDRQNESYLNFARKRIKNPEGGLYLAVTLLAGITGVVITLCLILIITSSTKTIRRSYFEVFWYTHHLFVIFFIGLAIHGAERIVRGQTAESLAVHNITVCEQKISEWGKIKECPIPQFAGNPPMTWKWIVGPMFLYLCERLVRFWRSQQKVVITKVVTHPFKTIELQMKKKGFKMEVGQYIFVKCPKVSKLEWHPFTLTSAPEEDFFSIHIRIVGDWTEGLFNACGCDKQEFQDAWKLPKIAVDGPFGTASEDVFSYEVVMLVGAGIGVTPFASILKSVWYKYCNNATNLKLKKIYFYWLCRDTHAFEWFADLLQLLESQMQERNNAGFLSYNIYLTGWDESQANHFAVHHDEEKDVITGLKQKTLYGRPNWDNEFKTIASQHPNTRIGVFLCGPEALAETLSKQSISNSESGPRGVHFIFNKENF
Chain of NADPH oxidase 4 (Homo sapiens) (Q9NPH5 whole entry, looked up): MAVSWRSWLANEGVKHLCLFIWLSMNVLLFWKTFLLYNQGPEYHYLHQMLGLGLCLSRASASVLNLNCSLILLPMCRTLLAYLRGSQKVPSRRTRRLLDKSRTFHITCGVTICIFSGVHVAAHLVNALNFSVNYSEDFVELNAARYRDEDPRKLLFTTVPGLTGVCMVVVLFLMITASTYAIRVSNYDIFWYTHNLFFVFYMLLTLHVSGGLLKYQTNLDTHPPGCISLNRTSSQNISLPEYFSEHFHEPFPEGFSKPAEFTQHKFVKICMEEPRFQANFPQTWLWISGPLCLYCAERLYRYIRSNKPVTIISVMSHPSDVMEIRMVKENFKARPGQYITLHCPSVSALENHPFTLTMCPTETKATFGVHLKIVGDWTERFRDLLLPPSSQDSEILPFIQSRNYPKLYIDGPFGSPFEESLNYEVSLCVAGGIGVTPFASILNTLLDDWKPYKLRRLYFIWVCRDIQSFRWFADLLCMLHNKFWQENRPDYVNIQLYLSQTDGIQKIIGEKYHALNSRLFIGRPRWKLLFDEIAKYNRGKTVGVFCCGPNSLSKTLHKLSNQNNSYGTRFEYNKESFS
Chain of NADPH oxidase 5 (Homo sapiens) (Q96PH1 whole entry, looked up): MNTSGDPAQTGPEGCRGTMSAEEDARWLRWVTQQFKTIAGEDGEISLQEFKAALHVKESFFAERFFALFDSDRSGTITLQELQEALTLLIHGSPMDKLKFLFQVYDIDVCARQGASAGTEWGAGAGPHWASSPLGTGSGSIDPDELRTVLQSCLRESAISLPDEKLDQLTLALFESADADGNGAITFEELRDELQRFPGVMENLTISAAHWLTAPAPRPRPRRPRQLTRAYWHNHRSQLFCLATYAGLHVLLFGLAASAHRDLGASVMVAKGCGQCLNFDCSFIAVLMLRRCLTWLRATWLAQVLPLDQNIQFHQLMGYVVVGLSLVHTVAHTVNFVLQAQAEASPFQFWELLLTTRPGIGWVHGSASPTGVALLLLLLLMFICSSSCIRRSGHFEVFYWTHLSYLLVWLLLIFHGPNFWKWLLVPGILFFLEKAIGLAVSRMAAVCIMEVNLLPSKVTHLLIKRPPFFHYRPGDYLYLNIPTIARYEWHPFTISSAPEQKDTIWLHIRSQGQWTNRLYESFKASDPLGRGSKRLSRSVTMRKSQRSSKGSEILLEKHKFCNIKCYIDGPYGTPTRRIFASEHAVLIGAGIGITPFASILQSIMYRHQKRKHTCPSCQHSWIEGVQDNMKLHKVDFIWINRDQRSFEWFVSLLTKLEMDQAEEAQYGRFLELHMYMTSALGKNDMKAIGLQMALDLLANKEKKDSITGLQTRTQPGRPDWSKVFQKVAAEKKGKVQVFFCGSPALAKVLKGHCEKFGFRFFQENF
Chain of Streptavidin (Streptomyces avidinii) (P22629 whole entry, looked up): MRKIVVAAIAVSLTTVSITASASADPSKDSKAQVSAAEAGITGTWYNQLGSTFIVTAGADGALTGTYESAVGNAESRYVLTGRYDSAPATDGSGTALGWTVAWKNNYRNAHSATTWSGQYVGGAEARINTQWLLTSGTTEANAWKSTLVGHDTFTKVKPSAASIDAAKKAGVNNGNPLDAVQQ

Take `C=CCN1C(=O)[C@]2(O[C@H](CCn3cc([C@H](O)c4ccccc4)nn3)[C@@H]([Si](C)(C)c3ccc(OC)cc3)[C@@H]2C)c2cc(NC(=O)c3ccc(OC)cc3)ccc21`: the composite z-score in test [1] was 0.0292; in test [6], -0.0759; in test [7], 0.117; in the test with Torsin-1A (Homo sapiens) [8], -0.68; with Torsin-1A (Homo sapiens) [9], 0.0247; in test [10] it was 1.36. For the same compound, the composite z-score in test [12] was determined as 0.179. Moreover, the z-score in test [2] is -3.84 (inactive); in test [3] it was -1.5 (inactive); in test [4], 1.05 (inactive); in test [5] it was -1.54 (inactive); in [11], 0.294 (inactive); in [13] it was 5.48 (inactive). The z-score was 2.21 (inactive) in test [14]; 2.59 (inactive) in test [15]; 1.18 (inactive) in test [16]; -0.0732 in test [17]; 0.51 (inactive) in test [18]; 0.564 (inactive) in test [19]. The z-score in [20] was -0.0881.

With `C=C(/C(=C/C[C@@H](OC(C)=O)c1cccc(OCCO)c1)c1cnc2ccccc2c1)C(C)C`, the composite z-score amounted to 1 in test [1]; 0.208 in test [6]; 0.0013 in test [7]; 1.83 with Torsin-1A (Homo sapiens) [8]; 1.29 in the test with Torsin-1A (Homo sapiens) [9]; 2.05 in test [10]. In test [12], this compound displayed a composite z-score of 0.0582. The z-score in test [2] was -1.69 (inactive); in test [3], -1.04 (inactive); in test [4] it was 0.769 (inactive); in test [5], 1.32 (inactive); in test [11], 0.509 (inactive); in test [13] it was 12.5 (active). Besides, the z-score in test [14] was 2.52 (inactive); in test [15], 1.24 (inactive); in [16], 0.895 (inactive); in test [17], 0.328; in [18] it was -1.71 (inactive); in test [19], -0.885 (inactive). The compound also returned a z-score in [20] of -1.73.

Consider `COCCCNC(=O)[C@@]1(Sc2ccc(C)cc2)CC(=O)N(Cc2ccccc2C(F)(F)F)[C@@H]1c1ccc(CO)cc1I`, for which the composite z-score in test [1] was -0.249; in test [6], -0.503; in [7], -0.111; with Torsin-1A (Homo sapiens) [8], -1.5; in the test with Torsin-1A (Homo sapiens) [9], -0.642; in test [10], -1.02. The same compound showed a composite z-score in test [12] of 0.112. Also, the z-score was -0.818 (inactive) in [2]; 0.86 (inactive) in [3]; -0.0888 (inactive) in test [4]; 0.421 (inactive) in test [5]; 0.0516 (inactive) in test [11]; 2.06 (inactive) in [13]. In addition, the z-score is 0.786 (inactive) in test [14]; 0.385 (inactive) in test [15]; 0.377 (inactive) in [16]; -0.248 in test [17]; 0.843 (inactive) in test [18]; -1.01 (inactive) in [19]. In test [20], this compound had a z-score of 2.49.

On to `C=CCOC(=O)[C@H]1[C@@H]2C(=O)O[C@@H](c3ccccc3)[C@@H](c3ccccc3)N2[C@@H](c2ccc(OCCOC(=O)[C@@H]3C[C@@H]4C(=O)N[C@@H](CCCC[N+](C)(C)C)C(=O)N4[C@@H]3c3ccc(O)cc3)cc2)[C@]12C(=O)Nc1ccc(I)cc12`, for which the composite z-score was found to be 1.02 in test [1]; 0.0756 in test [6]; 0.632 in test [7]; 1.16 with Torsin-1A (Homo sapiens) [8]; 1.57 with Torsin-1A (Homo sapiens) [9]; 2.05 in [10]. For the same compound, the composite z-score in [12] came to 0.521. The z-score in [2] was -0.56 (inactive); in test [3] it was 0.201 (inactive); in test [4], 0.553 (inactive); in test [5], 1.07 (inactive); in test [11], -1.78 (inactive); in test [13], -1.03 (inactive). Moreover, the z-score in test [14] is -0.497 (inactive); in [15], 5.53 (inactive); in test [16], -0.582 (inactive); in [17], -2.1; in [18] it was 1.66 (inactive); in [19], -1.21 (inactive). The z-score in test [20] came out at 0.61.
